# Source: the supplement of paper PMC13380429
# Test system: Vero E6 infected with SARS-CoV-2
# Assay: inhibition of SARS-CoV-2 cytopathic effect; higher = more antiviral protection, active = above 15
# Settings: 100 nM; 48 h
row,SMILES,inhibition of SARS-CoV-2 cytopathic effect
1,NC(=O)c1ncn([C@@H]2O[C@H](CO)[C@@H](O)[C@H]2O)c1N [acadesine],1.8% (inactive)
2,NCc1cc(O)no1 [muscimol],2.35% (inactive)
3,CCCn1c(=O)c2nc(C34CC5CC(CC3C5)C4)[nH]c2n(CCC)c1=O,2.44% (inactive)
4,CCCCNNC(=O)c1ccc(Br)cc1,2.26% (inactive)
5,CC(=O)C1=C(O)[C@@H]2[C@H]3c4c[nH]c5cccc(c45)C[C@H]3C(C)(C)N2C1=O [cyclopiazonic-acid],2% (inactive)
6,C=CCN1CC[C@]23c4c5ccc(O)c4O[C@H]2/C(=N/NC(=O)c2ccccc2)CC[C@@]3(O)[C@H]1C5 [naloxone-benzoylhydrazone],0.75% (inactive)
7,CC(C)(C)C(=O)/C(=N/c1ccc(Cl)cc1)NNc1ccc(Cl)cc1,1.03% (inactive)
8,O=C(Nc1ncc(SCCN2CCCC2)s1)[C@]1(c2ccc(S(=O)(=O)C3CC3)cc2)C[C@H]1C1CCCCC1,-2.63% (inactive)
9,CC(C)(C)NCC(O)c1cc(O)cc(O)c1 (stereo not given),-1.85% (inactive)
10,C#C[C@]1(O)CC[C@H]2[C@@H]3CCc4cc(O)ccc4[C@H]3CC[C@@]21C,6.67% (inactive)
11,CCn1cc(C(=O)O)c(=O)c2cnc(N3CCCC3)nc21 [piromidic-acid],0.19% (inactive)
12,C=CC(=O)Nc1cccc(Nc2nc(Nc3ccc(N4CCN(C(C)=O)CC4)cc3OC)ncc2C(F)(F)F)c1 [rociletinib],-0.14% (inactive)
13,CCOc1nc2cccc(C(=O)OCc3oc(=O)oc3C)c2n1Cc1ccc(-c2ccccc2-c2noc(=O)[nH]2)cc1 [azilsartan-medoxomil],2.01% (inactive)
14,CC[C@@](C)(Nc1ccnc(-c2c[nH]c3ncccc23)n1)C(=O)NCC(F)(F)F [decernotinib],-0.04% (inactive)
15,CNC(=N)NC(=O)Nc1c(C)cccc1C [lidamidine],3.39% (inactive)
16,CCCC[P+](CCCC)(CCCC)Cc1ccc(NC(=O)[C@H](Cc2ccc3ccccc3c2)N/C(=N/C2CCCCC2)NC2CCCCC2)cc1,-4.22% (inactive)
17,Cc1cc(CN)cc(C)c1NC(=O)c1ccc(-c2cc(Cl)ccc2Cl)o1,3.29% (inactive)
18,N#C/C(=C1/SCC(c2ccccc2Cl)S1)n1ccnc1 (stereo not given) [lanoconazole],4.14% (inactive)
19,CCOCc1nc2c(N)nc3ccccc3c2n1CC(C)(C)O [resiquimod],1.55% (inactive)
20,CCCCc1nc(Cl)c(C(=O)O)n1Cc1ccc(-c2ccccc2-c2nn[nH]n2)cc1 [carboxylosartan],1.92% (inactive)

row,SMILES,inhibition of SARS-CoV-2 cytopathic effect
1,CN1CCN(C(=O)c2cc3cc(Cl)ccc3[nH]2)CC1,-1.58% (inactive)
2,Nc1nccc(/C=C/c2ccccc2)n1,0.04% (inactive)
3,C[C@]12CC[C@@H]3c4ccc(OS(=O)(=O)O)cc4CC[C@H]3[C@@H]1CCC2=O [estropipate],0.66% (inactive)
4,CC(=O)[O-].CC(=O)[O-].N.NC1CCCCC1.[Cl-].[Cl-].[Pt+4] [satraplatin],2.26% (inactive)
5,c1ccc(CCNc2nc(-c3ccccc3)cs2)cc1 [fanetizole],-2.73% (inactive)
6,Nc1nc(N)c2nc(-c3cccc(O)c3)cnc2n1,0.04% (inactive)
7,CN1CCCCC1Cn1cc(C(=O)c2cc([N+](=O)[O-])ccc2I)c2ccccc21 (stereo not given),0.04% (inactive)
8,CC(O)(P(=O)(O)O)P(=O)(O)O [etidronic-acid],-1.2% (inactive)
9,Cc1cc2cc3c(C)cc(=O)oc3c(C)c2o1 [trioxsalen],0.65% (inactive)
10,Cc1cc(Cn2nnc3c(-c4ccco4)nc(N)nc32)ccc1N [vipadenant],2.73% (inactive)
11,CC(=O)SC[C@@H](C)C(=O)N1CCC[C@H]1C(=O)N[C@@H](Cc1ccccc1)C(=O)O [alacepril],0.98% (inactive)
12,C[C@@H]1CC[C@@]2(OC1)O[C@H]1C[C@H]3[C@@H]4CC=C5C[C@@H](O)CC[C@]5(C)[C@H]4CC[C@]3(C)[C@H]1[C@@H]2C [diosgenin],0.12% (inactive)
13,Cc1c(Cc2ccc3ccccc3n2)c2cc(F)ccc2n1CC(=O)O,0.44% (inactive)
14,Nc1ccc2ncnc(NCCc3ccc(Oc4ccccc4)cc3)c2c1,-1.53% (inactive)
15,CC(C)C(=O)Nc1ncc(-c2cc(C(F)F)nn2-c2c(Cl)cccc2Cl)s1,-0.32% (inactive)
16,CC1=CC(=O)c2ccccc2C1=O [menadione],-0.28% (inactive)
17,O=[N+]([O-])c1c(Nc2cc(F)cc(Cl)c2)ccc2nonc12,1.45% (inactive)
18,Cc1ccc2cc(-c3c(C)ccc(C(=O)c4c(-c5ccccc5)n(C)n(-c5ccccc5)c4=O)c3N)ccc2n1,-0.14% (inactive)
19,CCCCS(=O)(=O)N[C@@H](Cc1ccc(OCCCCC2CCNCC2)cc1)C(=O)O [tirofiban],0.55% (inactive)
20,CCCCCNCC(N)=O [milacemide],2.01% (inactive)
